TDP1 cell CPT – growth inhibition of DT40 Tdp1-/-;hTDP1 cells with camptothecin (screen for TDP1 inhibitors) | chicken DT40 Tdp1-/-;hTDP1 cells + 20 nM CPT, ATP luminescence, 48 h | Potency, µM (doses to about 46.2 µM), without a hit: top-dose activity change, negative = growth inhibition, actives largely listed as inhibitors | 12% of 420,000 active; note: nearly all actives have a fitted effect of over 55% in size
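Chicken DT40 Tdp1-/- cells complemented with human TDP1, 400 cells/well, exposed to compounds plus 20 nM camptothecin for at least 48 h at 37 C; viability read as ATP content by CellTiter-Glo luminescence.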
RORg inh – inhibitors of mouse ROR gamma transcriptional activity; P51450; Drosophila S2 Gal4-RORgamma UAS-luciferase reporter, 20 h; Potency, µM (highest dose often 53.6 µM), inactives show at the highest dose activity change, negative = inhibition, usual class: inhibitors; 5.4% of 310,000 active; AID 2551; note: nearly all actives have a fitted effect of over 60% in size
Target sequence (P51450 whole entry, looked up, the tested form may be a part): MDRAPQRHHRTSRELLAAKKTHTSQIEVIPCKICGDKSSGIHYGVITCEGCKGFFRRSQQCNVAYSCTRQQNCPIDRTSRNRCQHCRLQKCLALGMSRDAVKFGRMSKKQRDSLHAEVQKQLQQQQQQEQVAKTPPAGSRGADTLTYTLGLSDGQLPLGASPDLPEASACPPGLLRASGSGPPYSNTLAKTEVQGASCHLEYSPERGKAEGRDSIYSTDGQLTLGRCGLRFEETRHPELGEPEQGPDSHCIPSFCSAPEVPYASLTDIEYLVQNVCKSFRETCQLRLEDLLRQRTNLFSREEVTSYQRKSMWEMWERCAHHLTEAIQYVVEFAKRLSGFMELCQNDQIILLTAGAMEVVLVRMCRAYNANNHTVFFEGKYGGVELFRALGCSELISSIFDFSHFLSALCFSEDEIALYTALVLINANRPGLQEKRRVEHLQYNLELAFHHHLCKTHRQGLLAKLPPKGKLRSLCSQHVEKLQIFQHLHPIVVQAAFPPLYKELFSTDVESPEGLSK
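Read-out: Photinus luciferase luminescence; inhibitors lower reporter signal. Insect Schneider cells with Gal4-ROR gamma fusion under metallothionein promoter, UAS reporter; 700 uM final copper sulfate induction, 20 hr, ambient temperature.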
VP16 counter – Gal4-VP16 reporter inhibition counter-screen; Drosophila S2 Gal4-VP16 UAS-luciferase, luminescence, 20 h; AID 2546; Potency, µM (series often up to 53.6 µM), without a hit: top-dose activity, negative = inhibition, most hits filed as inhibitors; 3.5% of 310,000 active;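 note: Gal4-VP16 expression switched on by copper sulfate through the metallothionein promoter; nearly all actives have a fitted effect of over 50% in size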
TDP1 cell noCPT – qHTS for Inhibitors of human tyrosyl-DNA phosphodiesterase 1 (TDP1): qHTS in cells in absence of CPT | DT40 Tdp1-/- hTDP1 cells, no CPT, ATP luminescence, 48 h | Potency, µM (top dose mostly 46.2 µM), inactives show top-dose activity change, negative = growth inhibition, usual class: inhibitors | 15% of 420,000 active; note: nearly all actives have a fitted effect of over 55% in size
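Compound effects on proliferation are scored in DT40 Tdp1-/-;hTDP1 cells in the absence of CPT. ATP levels (CellTiter-Glo luminescence) are recorded after a ≥48 hr, 37 °C incubation.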
TDP1 block – inhibitors of human tyrosyl-DNA phosphodiesterase TDP1. 0.28% of 350,000 active. Q9NUW8. recombinant TDP1, AlphaScreen DNA substrate cleavage. Potency, µM (doses to about 130 µM), inactives show top-dose activity change, negative = inhibition, hits mostly inhibitors; note: nearly all actives have a fitted effect of over 40% in size
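Steps: enzyme plus compound, 15 min RT; add biotin/phosphotyrosine-FITC oligonucleotide (15 nM final), react 5 min; add donor/acceptor beads (10 ug/ml final), 10 min; read AlphaScreen. Tdp1 at 1 nM final.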
* = called active by the depositor; ? = inconclusive; · = not tested or not shown; ! = not active in a repeat; [ ] = dose if it differs, or a comment. The list is not random: actives were taken first. Their share in the collection is about 19%. Calls come from the whole dose curve; as a rule, active = well fitted curve in the direction sought with a large enough effect; inconclusive = small, poorly fitted or top-dose-only effect, or another doubt; inactive = no such curve, though single readings can be large; an effect the other way counts as inactive or inconclusive. % is set by controls: 0 for no effect and ±100 for the full control effect; potency is the fitted concentration of half-maximal effect.

SMILES	TDP1 cell CPT	RORg inh	VP16 counter	TDP1 cell noCPT	TDP1 block
Cc1ccc(C=Nc2ccc(N(C)C)cc2)o1	5.2µM*	?	?	2.1µM*	12%
COc1cc(/C=C/c2sc3ccccc3[n+]2CCCS(=O)(=O)[O-])ccc1O	?	?	?	?	1%
C=CCN(CC=C)S(=O)(=O)c1ccc(F)cc1	6%	0%	4%	-15%	-1%
O=C(COC(=O)c1cc2ccccc2cc1O)c1ccccc1	-2%	-5%	-13%	-1%	2%
Clc1ccccc1/C=C/c1ccnc2ccccc12	?	-3%	19%	?	3%
COc1ccc(C(=O)N2CCC[C@@]3(CCN(c4ccccc4)C3)C2)cc1	?	25%	-11%	?	·
COc1cc(OC)c2c(c1C(CCN1CCCC1)c1ccc(N(C)C)cc1)OC(=O)CC2c1ccc(N(C)C)cc1 (configuration not stated)	·	15%	-10%	·	27%
COc1ccc(CNC(=O)c2c(F)c(F)c(F)c(F)c2F)cc1	-1%	18%	4%	7%	4%
COc1ccc(C2c3cc(OC)c(OC)cc3CCN2S(C)(=O)=O)cc1OC (configuration not stated)	16µM*	-29%	4%	21µM*	-1%
Cc1nn(C)cc1CNC(=O)Nc1ccc(Cl)c(Cl)c1	-1%	?	?	-2%	-1%
CCOc1ccc(N=Nc2cc(C(C)C)ccc2O)cc1	-22%	0%	0%	?	13%
Cc1ccccc1NC(=O)Nc1c(C)n(C)n(-c2ccccc2)c1=O	13%	-3%	-13%	1%	4%
Cc1sc2ccccc2[n+]1CCCCBr	4µM*	·	·	5.6µM*	·
Cc1ccc(O)c(N=Cc2cccs2)c1	23µM*	?	-22%	?	5%
COC(/C(=N/O)c1ccc(Cl)cc1)c1ccccc1 (configuration not stated)	?	5.6µM*	4.5µM*	23µM*	·
COc1ccc2c(c1)C(CC(C)=O)N(c1ccc(-c3cccs3)cc1)C(c1ccsc1)=C2 (configuration not stated)	3.7µM*	·	·	4.6µM*	·
Cc1nc(N(C)C)c2sc(=S)n(-c3ccccc3)c2n1	?	10%	-4%	?	3%
CC(C)C[C@@H](CN1CCC[C@@H]1CN1C(=S)NC[C@@H]1Cc1ccccc1)N1C[C@H](Cc2ccc(O)cc2)N(CC2CCCCC2)C1=S	?	·	·	23µM*	·
CC(=O)c1cc2c(cc1N/C(=N/S(=O)(=O)c1ccc(C)cc1)c1ccccc1)OCO2	23µM*!	-4%	-6%	?	4%
Cc1cc(C)cc(Nc2nc3cc(Cl)c(Cl)cc3nc2-n2nc(C)cc2C)c1	2%	·	·	-1%	-4%[12.3 µM]
COCCN(C(=O)COC(=O)/C=C/c1ccc(Cl)c(Cl)c1)c1c(N)n(Cc2ccccc2)c(=O)[nH]c1=O	16µM*	·	·	18µM*	·
COCc1cc(=O)[nH]c(SCCS(=O)(=O)c2ccc(Cl)cc2Cl)n1	21µM*	17%	0%	?	9%
O=C(NC1CCCCC1)Oc1cc2oc(=O)sc2cc1Br	16µM*	0%	-30%	?	·
O=C(COc1ccc(Br)cc1)NCC1COc2ccccc2O1 (configuration not stated)	-10%	·	·	?	-5%
CCc1ccc(-c2cc(C)no2)cc1S(=O)(=O)N1CCN(c2ccc(OC)cc2)CC1	21µM*	21%	2%	?	7%
SMILES	TDP1 cell CPT	RORg inh	VP16 counter	TDP1 cell noCPT	TDP1 block
C(=N\Nc1nc2ccccc2[nH]1)/c1cccc2cccnc12	2.6µM*	0.35µM*	2.2µM*	2.9µM*	8%
COc1ccc(-c2cnc3n2CCCCC3)cc1	?	?	-3%	23µM*	·
Cc1ccc(S(=O)(=O)Cc2sc3ccccc3[n+]2C)cc1	-25%	16%	-24%	?	3%
COCCNC(=S)N=Nc1c(O)[nH]c2c(C)cc(C)cc12	20%	2.2µM*	7.9µM*	-2%	0%
COc1cccc(N2CCN(S(=O)(=O)c3cc(-c4cc(C)no4)ccc3C)CC2)c1	?	·	·	18µM*	-3%
COc1ccc(-c2cc(C(=O)NC3CCCC3)c3ccccc3n2)cc1OC	?	·	·	15µM*	·
C=CCN(CC=C)C(=O)c1ccc2nc(Cc3ccc(OC)c(OC)c3)oc2c1	?	?	13µM*	4.6µM*	3%
Cc1oc(-c2ccc(Cl)cc2)nc1CS(=O)CC(=O)NCCCN1CCN(Cc2ccccc2)CC1 (configuration not stated)	15µM*	20%	-20%	?	6%
COc1ccccc1CCC(=O)OCC(=O)NC1CCCCC1	-4%	-7%	3%	17%	0%
CCOc1ccc(CSC2=NCCN2)cc1[N+](=O)[O-]	?	-29%	-7%	16µM*	5%
Cc1cc(C)nc(-c2cccc3c2OC(CNC(=O)C2CCOC2)C3)n1 (configuration not stated)	1%	·	·	-13%	·
Cc1ccc(S(=O)(=O)CCC(=O)Nc2nc(-c3ccncc3)cs2)cc1	23µM*	-9%	-1%	18µM*	3%
COc1ccc(Nc2nc(-c3c(C)nc4ncccn34)cs2)cc1	0.0092µM*	?	?	0.0073µM*	1%
O=C(CSc1cccc2cccnc12)Nc1cccc(S(=O)(=O)N2CCOCC2)c1	0%	39%	-10%	-4%	2%
O=C1CN(C(=S)NC(=O)c2ccc(-c3ccccc3)cc2)CCN1	4%	1.8µM*	10µM*	-1%	3%
CCCn1c(=O)c2sccc2n2c(CCCC(=O)Nc3ccc(Oc4ccc(Cl)cc4)cc3)nnc12	16µM*	·	·	16µM*	9%
Cc1ccc(S(=O)(=O)N2CCOCC2)cc1NC(=O)COc1cccc(-n2cnnn2)c1	-12%	·	·	-18%	1%

Screening data: PubChem, National Center for Advancing Translational Sciences (NCATS)
